As a reminder, the inhibition is the relative decrease from the control value, in per cent.

Experimental findings from PubChem BioAssay AID2129 (The Scripps Research Institute Molecular Screening Center, 2009) are described below.

Out of some 320,000 compounds screened, about 2,200 (0.69%) were called active. What follows is part of a selection rich in actives, with near analogues and random picks from the rest. Values without a mark were called inactive.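 The calls were made as follows: active = inhibition above the mean of all tested compounds plus 3 SD, cutoff set per campaign (cut at about 30% in these data); inactive = the rest.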

Bcl-2-like protein 1 (Homo sapiens), sequence (Q07817 whole entry, looked up): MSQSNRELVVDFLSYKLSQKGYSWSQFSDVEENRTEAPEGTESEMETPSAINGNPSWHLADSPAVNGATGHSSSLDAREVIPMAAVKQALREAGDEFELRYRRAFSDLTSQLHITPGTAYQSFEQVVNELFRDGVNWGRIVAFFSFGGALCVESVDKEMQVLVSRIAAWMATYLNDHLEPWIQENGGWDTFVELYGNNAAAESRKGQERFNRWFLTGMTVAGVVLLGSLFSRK

The test has as its target Bcl-2-like protein 1 (Homo sapiens) (UniProt Q07817). The experiment in a line: inhibitors of human Bcl-xL, primary screen, biochemical, fluorescence polarization, HTS (AID 2129).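 Also: 0% = DMSO wells and 100% = unlabeled Bim-BH3 peptide competitor; inhibitors lower millipolarization by displacing the labeled peptide.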 The conditions noted are these: GST-Bcl-xL / FITC-Bim BH3 peptide fluorescence polarization; at 10.9 µM; active compounds read high. A general note: In fluorescence polarisation assays a small probe gives low polarisation when free and higher when bound to something large.
As for `CCOC(=O)C1=C(O)/C(=C/c2cc(C)n(-c3ccccc3)c2C)N=C1C`, the inhibition was 35.6% (active).

Take `CCCCCCNS(=O)(=O)c1ccccc1Br`: the inhibition was -2.11%.

`CCCC1OC23CCCCC2C(C#N)(C#N)C1(C#N)C(=N)O3` (stereo not drawn): the inhibition was 82.8% (active).

For `O=C(Cn1nc([N+](=O)[O-])nc1Br)NC1CCCCC1`, the inhibition was 0.58%.

Consider `COc1ccc2nc(N3CCCC(O)C3)c(C#N)cc2c1` (stereo not drawn), for which the inhibition is 32% (active).

With `O=C(O)c1cc(Cl)c(Cl)cc1C(=O)Nc1cccc2ncccc12`, the inhibition is 5.65%.

Consider `Cc1ccccc1-n1c(SCC(=O)Nc2cccc3ccccc23)nc(O)cc1=O`, for which the inhibition was -0.46%.

For `O=C(O)c1ccccc1CSc1nc2ccccc2s1`, the inhibition was 15.6%.

Consider `CCOCC(=O)NCc1ccc2c(c1)cc(C)n2C`, for which the inhibition is 19.5%.

On to `Cc1cc2oc(=O)cc(CN(C)Cc3ccc(OC(F)F)cc3)c2cc1Cl`, for which the inhibition was 0.69%.

On to `Cc1c(Cl)cnc(NC(=O)COC(=O)c2ccc(S(=O)(=O)NCc3ccco3)cc2)c1Cl`, for which the inhibition was 35.9% (active).

Take `COC(=O)c1sc(=S)n(-c2ccc(Cl)cc2)c1C`: the inhibition is 8.78%.

On to `Cc1ccc(NS(=O)(=O)c2ccc3c(c2)NC(=O)CO3)cc1`, for which the inhibition is 0.04%.

Take `Cc1ccc(NC2CCCN(C(=O)CCC3(C)CC3)C2)cc1C` (stereo not drawn): the inhibition is 4.16%.

For the compound `O=C(NCCCc1ccccc1)C(=O)c1c[nH]c2ccccc12`, the inhibition was 4.6%.

Take `Nc1cccc2c1C(=O)N(Cc1nnc(-c3ccccc3Br)o1)C2=O`: the inhibition is 48% (active).

Take `CNC(=S)NNC(=O)c1oc2nc(-c3ccccc3)cc(-c3ccco3)c2c1N`: the inhibition was 30.6% (active).

As to `CCOC(=O)c1sc2nc(C)nc(SCC(N)=O)c2c1C`, the inhibition was 3.97%.

As for `COc1ccc(S(=O)(=O)Nc2cc(C)on2)cc1NC(C)=O`, the inhibition is 3.59%.

For the compound `O=C1c2ccccc2C(=O)c2c1cccc2N1CCN(CCO)CC1`, the inhibition is 60% (active).

Take `CN(C)NC(=O)C(NC(=O)c1ccc(N)cc1)C12CC3CC(CC(C3)C1)C2` (stereo not drawn): the inhibition was -0.78%.

As for `O=C(Cn1cc(C(F)(F)F)ccc1=O)N/N=C/c1ccc(Cl)cc1Cl`, the inhibition was 4.51%.

On to `CCOC(=O)N1CCN(S(=O)(=O)c2cc(Br)cc3c2N(C(=O)C2CC2)CC3)CC1`, for which the inhibition is -4.43%.

Regarding `CN(C)[C@@H]1C(=O)C(C(N)=O)=C(O)[C@@]2(O)C(=O)C3=C(O)c4c(O)ccc(Cl)c4[C@@H](O)[C@H]3C[C@@H]12`, the inhibition is 15.2%.

Regarding `COc1ncnc2c1N=C1CC(C)(C)CC(N)=C1S2`, the inhibition is 163% (active).

For the compound `Cc1c(Nc2cc(N3CCCC(C)C3)c3nonc3c2[N+](=O)[O-])c(=O)n(-c2ccccc2)n1C` (stereo not drawn), the inhibition was -1.91%.

With `Cc1ccc(NC(=O)C2CC2c2ccccc2)cc1` (stereo not drawn), the inhibition was 2.22%.

Take `CCOC(=O)c1cc(C#N)c(N2CCCCC2)nc1-c1ccccc1`: the inhibition was -1.67%.

On to `COc1ccccc1C(=O)Nc1ccccc1C(=O)Nc1ccccc1`, for which the inhibition is -2.98%.

Consider `O=C1N[C@@H](Cc2ccccc2)C(=O)N2[C@H]1C[C@]1(Br)c3ccccc3N(S(=O)(=O)c3ccccc3)[C@H]21`, for which the inhibition was 10.4%.

As for `COc1ccc(CNC(=O)c2c[nH]c3c(OC)cc(OC)cc3c2=O)cc1`, the inhibition was 1.75%.

Take `CCN1C(=O)CS/C1=N\c1nccs1`: the inhibition was 1.94%.

With `COCCNc1nnc(SCC(=O)NNC(=O)c2ccco2)s1`, the inhibition was 4.35%.

As to `NC(=O)COC(=O)c1ccc2c(c1)C(=O)N(Cc1ccco1)C2=O`, the inhibition is 4.63%.

Take `Cc1ccnc(NC(=O)CNC(=O)c2ccccc2)c1`: the inhibition was -1.9%.

With `COc1ccc(-n2ncc3c2CC(C)(C)CC3NC(=O)CCc2c(C)nn(C)c2C)cc1` (stereo not drawn), the inhibition was 6.1%.

As for `O=C(NCCc1ccccc1)C1CCN(S(=O)(=O)c2ccc(Br)s2)CC1`, the inhibition was 2.98%.

Take `CCCN1CNC(=S)N(CCc2ccccc2)C1`: the inhibition is -3.74%.

For the compound `Cc1ccc(C)c(N2CCN(C(=O)CCCn3c(=O)c4cccn4c4cccnc43)CC2)c1`, the inhibition is 1.63%.

Turning to `COCCCNC(=S)N(Cc1ccccc1)Cc1ccc(F)cc1`, the inhibition was 3.88%.

As for `CCOc1ccc(C(=O)NC(C(=O)NCc2ccccn2)C(C)C)cc1` (stereo not drawn), the inhibition was -3.49%.

Take `O=C(NC(=S)Nc1ccc(Cl)c(C(=O)O)c1)c1cncc(Br)c1`: the inhibition is -0.3%.

On to `CC(OC(=O)C1CC(=O)N(Cc2ccccc2)C1)C(=O)Nc1ccccc1[N+](=O)[O-]` (stereo not drawn), for which the inhibition was 5.02%.

With `COc1ccc(CNC(=O)C(C)NCc2ccccc2Cl)cc1` (stereo not drawn), the inhibition is 2.09%.

Take `Cc1ccccc1CSCCNC(=O)c1ccc(Cl)c(S(=O)(=O)N2CCOCC2)c1`: the inhibition is 3%.

In the case of `Cc1ccc2c(Cl)c(C(=O)NCCCn3ccnc3)sc2c1`, the inhibition was 6.22%.

On to `COc1ccc(CNC(=O)c2cc3c(=O)n4ccccc4nc3n(CC3CCCO3)c2=N)cc1` (stereo not drawn), for which the inhibition was 8.61%.

`CCN(CC)S(=O)(=O)c1ccc(N2CCN(C)CC2)c(NC(=O)Nc2ccccc2F)c1`: the inhibition is 5.12%.

For the compound `NS(=O)(=O)c1ccc(N=Nc2c(O)[nH]c3ccc(Br)cc23)cc1`, the inhibition was 37.1% (active).

As for `CN(C)C(=O)CSc1n[nH]c(-c2ccco2)n1`, the inhibition is 1.16%.

As to `COc1ccc(C(=O)COC(=O)CNC(=O)c2cccs2)cc1Br`, the inhibition was 5.14%.

Turning to `Cc1cccc(C)c1N1C(=O)CN(Cc2ccccc2)C1=S`, the inhibition was 5.52%.

Consider `CCc1c(C)nc2c(OC)cccc2c1Cl`, for which the inhibition was 7.8%.

As for `COc1ccccc1NC(=S)N1CCC(NC(=O)C23CC4CC(CC(C4)C2)C3)CC1`, the inhibition was 2.22%.

`CCOC(=O)/C(=C\c1ccc([N+](=O)[O-])cc1)C(=O)c1cc(C(C)=O)c(Nc2ccccc2)s1`: the inhibition is 1.23%.

`Cc1nn(Cc2ccccc2)c(C)c1CNC(=O)c1ccc(F)c(S(=O)(=O)N2CCOCC2)c1`: the inhibition is 114% (active).

Consider `CNc1nc(-c2ccccc2)cc(-c2ccccc2)n1`, for which the inhibition is 2.12%.

Turning to `COc1c(O)ccc2c1CN1CCc3cc4c(cc3C1C2)OCO4` (stereo not drawn), the inhibition was 33.7% (active).
